# Values joined by “and” are separate entries in the source; they are usually repeats but may differ in a detail not shown here. Equal entries are not always repeated. Active and inactive are the calls of the source.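 The calls were made as follows, unless noted: active = thallium flux through the channel raised or lowered by more than 3 SD from vehicle-only wells, actives on both sides; inactive = the rest.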
# Key:
# [1] = liver-stage malaria parasite growth inhibition, primary screen, cell-based, HepG2, luciferase luminescence, HepG2 viability (AID 624349; in the data active = parasite load remaining mostly below about 12%, no sharp cut-off; inactive = mostly above about 10%;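 also: 100% = mean of DMSO negative control wells on the same plate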); conditions: P. berghei liver stage in HepG2, luciferase luminescence, concentration not given here; parasite load remaining: stronger effect = lower value; viability: measured here: HepG2 viability without parasites
# [2] = Cy5 fluorescence interference with SSB-bound oligo, artefact control for HCV NS3 helicase inhibitor project, biochemical, NIH Clinical Collection, E. coli SSB (AID 743268; call rule not given here)
# [3] = system: Hepatitis C virus NS3 helicase; assay: HCV NS3 helicase inhibitors, primary screen, biochemical, fluorescence polarization, NIH Clinical Collection (AID 743270; call rule not given here); conditions: NS3 helicase binding to Cy5-dT15 DNA, stronger effect = higher value, concentration not given here
# [4] = molecular target: Single-stranded DNA-binding protein (Escherichia coli (strain K12)) (UniProt P0AGE0); assay: E. coli SSB displacement from DNA, counter-screen for HCV NS3 helicase inhibitor project, biochemical, fluorescence polarization, NIH Clinical Collection (AID 743271; in the data active = inhibition above about 28%); conditions: stronger effect = higher value, concentration not given here
# [5] = fluorescence interference in NS3h assay format, artefact control for HCV NS3 helicase inhibitor project, biochemical, NIH Clinical Collection (AID 743272; call rule not given here;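 also: HCV NS3 helicase with a Cy5 labelled single stranded DNA probe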); conditions: fluorescence interference counterscreen, stronger effect = lower value
# [6] = modulation of C. elegans fzo-1 (AID 1259413; call rule not given here;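 also: fzo-1 mutant C. elegans worms in liquid wells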); conditions: C. elegans fzo-1 modulator screen, mean read-out; stronger effect = higher value
# [7] = sensitizers of A549 cells to miR-34 induction, primary screen, imaging, A549 dox-inducible miR-34, nuclei and caspase counts (AID 1347080;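 active = compounds whose cell count with miR-34 switched on is under 0.7 times the count with it off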); conditions: A549 miR-34 inducible, Hoechst nuclei count, 48 h
# [8] = survival rescue of mitochondrial mutant cells in low glucose, primary screen, MELAS cybrids, Rieske KO mouse fibroblasts, CellTiter-Glo (AID 1508586;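 active = mean z-score across replicates of 1.96 or higher in either the MELAS or the Rieske mutant cell line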;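 also: z relative to plate mean and SD of compound and empty wells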)
# [9] = viability rescue of complex I mutant cybrids, primary screen, cell-based, galactose medium, ATP luminescence (AID 1645843;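 active = z-score of at least 1.8 in each of two replicates, scored against plate mean and spread of sample wells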;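 also: positive z means more ATP and so rescue of galactose-driven cybrid death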); conditions: complex I mutant cybrid cells, 72 h, stronger effect = higher value
# F380Y = assay: modulators of BK channel variants, profiling panel, selectivity assay, cell-based, U2OS BacMam, thallium flux, beta subunits (AID 1259406); conditions: at 30 µM;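 also: initial slope of Thallos dye fluorescence rise after thallium is added; log ratio against the mean of 0.3% DMSO vehicle wells on the same plate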
# F380Y/beta1 = assay: as above; conditions: at 30 µM
# F380Y/beta2Delta = assay: as above; conditions: at 30 µM
# F380Y/beta4 = assay: as above; conditions: at 30 µM
# [10] = molecular target: Calcium-activated potassium channel subunit alpha-1 (Homo sapiens) + Leucine-rich repeat-containing protein 26 (Homo sapiens) (UniProt Q12791+Q2I0M4); assay: as above; conditions: F380Y/Slo1WT/gamma1, at 30 µM
# R275C = assay: as above; conditions: at 30 µM
# R275C/beta1 = assay: as above; conditions: at 30 µM
# R275C/beta2Delta = assay: as above; conditions: at 30 µM
# R275C/beta4 = assay: as above; conditions: at 30 µM
# R275C/Slo1WT/beta2 = assay: as above; conditions: at 30 µM
# [11] = stronger effect = lower value, cell number ratio, induced over uninduced
# [12] = measured here: relative caspase fold change +Dox/-Dox
# [13] = measured here: total cells with miR-34 induction, stronger effect = lower value
# [14] = measured here: total cells without miR-34 induction
# [15] = MELAS cybrid survival, CellTiter-Glo 48 h, stronger effect = higher value
# [16] = Rieske KO mouse fibroblast survival, CellTiter-Glo 72 h
# Chain of Calcium-activated potassium channel subunit alpha-1 (Homo sapiens) + Leucine-rich repeat-containing protein 26 (Homo sapiens) (Q2I0M4 whole entry, looked up, one chain of several): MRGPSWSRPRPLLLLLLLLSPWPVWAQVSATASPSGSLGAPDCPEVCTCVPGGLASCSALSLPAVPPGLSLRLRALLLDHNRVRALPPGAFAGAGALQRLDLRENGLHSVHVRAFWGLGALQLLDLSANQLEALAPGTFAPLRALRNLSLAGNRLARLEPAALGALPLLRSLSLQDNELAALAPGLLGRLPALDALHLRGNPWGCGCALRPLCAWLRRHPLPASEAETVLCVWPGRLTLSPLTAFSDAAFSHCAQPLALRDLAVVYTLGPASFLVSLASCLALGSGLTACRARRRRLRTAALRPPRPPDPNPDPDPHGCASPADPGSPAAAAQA
structure (smiles),measurement,setting,value
C=CCc1ccc(O)c(-c2ccc(O)c(CC=C)c2)c1,parasite load remaining,[1],18.8% (inactive)
same,viability,[1],70.3%
same,fluorescence ratio,[2],0.94 (inactive)
same,inhibition,[3],5.94% (inactive)
same,inhibition,[4],5.29% (inactive)
same,fluorescence ratio,[5],0.94 (inactive)
same,mean signal,[6],216 (inactive)
same,fold change,[7]; [11],0.989 (inactive) and 0.916 (inactive)
same,fold change,[7]; [12],1.37 and 0.714
same,cell count,[7]; [13],8192 and 9270
same,cell count,[7]; [14],8280 and 10100
same,z-score,[8]; [15],-0.24 (inactive)
same,z-score,[8]; [16],0.74
same,z-score,[9],-1.87 (inactive)
same,log fold change Tl+ flux,F380Y,0.306 (active)
same,log fold change Tl+ flux,F380Y/beta1,0.643 (active)
same,log fold change Tl+ flux,F380Y/beta2Delta,0.34 (active)
same,log fold change Tl+ flux,F380Y/beta4,0.501 (active)
same,log fold change Tl+ flux,[10],0.418 (active)
same,log fold change Tl+ flux,R275C,0.0538 (inactive)
same,log fold change Tl+ flux,R275C/beta1,0.387 (active)
same,log fold change Tl+ flux,R275C/beta2Delta,0.524 (active)
same,log fold change Tl+ flux,R275C/beta4,0.697 (active)
same,log fold change Tl+ flux,R275C/Slo1WT/beta2,0.149 (active)
Cc1onc(-c2ccccc2)c1C(=O)NC1C(=O)N2C1SC(C)(C)C2C(=O)O (configuration not stated),parasite load remaining,[1],62.5% (inactive)
same,viability,[1],137%
same,fluorescence ratio,[2],1.01 (inactive)
same,inhibition,[3],-1.36% (inactive)
same,inhibition,[4],2.57% (inactive)
same,fluorescence ratio,[5],1 (inactive)
same,mean signal,[6],250 (inactive)
same,fold change,[7]; [11],0.977 (inactive) and 0.865 (inactive)
same,fold change,[7]; [12],2.75 and 0.316
same,cell count,[7]; [13],10800 and 8670
same,cell count,[7]; [14],11000 and 10000
same,z-score,[8]; [15],1.06 (inactive)
same,z-score,[8]; [16],0.0389
same,z-score,[9],0.33 (inactive) and 0.12 (inactive)
same,log fold change Tl+ flux,F380Y,-0.000886 (inactive)
same,log fold change Tl+ flux,F380Y/beta1,-0.0194 (inactive)
same,log fold change Tl+ flux,F380Y/beta2Delta,-0.0125 (inactive)
same,log fold change Tl+ flux,F380Y/beta4,-0.0665 (inactive)
same,log fold change Tl+ flux,[10],0.0114 (inactive)
same,log fold change Tl+ flux,R275C,0.00519 (inactive)
same,log fold change Tl+ flux,R275C/beta1,0.0152 (inactive)
same,log fold change Tl+ flux,R275C/beta2Delta,0.00981 (inactive)
same,log fold change Tl+ flux,R275C/beta4,-0.0329 (inactive)
same,log fold change Tl+ flux,R275C/Slo1WT/beta2,-0.0606 (inactive)
COC(=O)Nc1nc2ccc(C(=O)c3ccc(F)cc3)cc2[nH]1,parasite load remaining,[1],68.5% (inactive) and 34.2% (inactive)
same,viability,[1],85.5% and 74.5%
same,fluorescence ratio,[2],1.06 (inactive)
same,inhibition,[3],-1.19% (inactive)
same,inhibition,[4],-0.87% (inactive)
same,fluorescence ratio,[5],0.95 (inactive)
same,mean signal,[6],249 (inactive)
same,fold change,[7]; [11],1.22 (inactive) and 1.03 (inactive)
same,fold change,[7]; [12],1.31 and 0.65
same,cell count,[7]; [13],1820 and 2010
same,cell count,[7]; [14],1490 and 1950
same,z-score,[8]; [15],-2.49 (inactive) and -1.97 (inactive)
same,z-score,[8]; [16],1.69 and 0.533
same,z-score,[9],-1.28 (inactive) and -0.83 (inactive)
same,log fold change Tl+ flux,F380Y,-0.0412 (inactive)
same,log fold change Tl+ flux,F380Y/beta1,0.0196 (inactive)
same,log fold change Tl+ flux,F380Y/beta2Delta,-0.0407 (inactive)
same,log fold change Tl+ flux,F380Y/beta4,-0.0852 (inactive)
same,log fold change Tl+ flux,[10],0.00265 (inactive)
same,log fold change Tl+ flux,R275C,-0.0283 (inactive)
same,log fold change Tl+ flux,R275C/beta1,-0.0436 (inactive)
same,log fold change Tl+ flux,R275C/beta2Delta,-0.052 (inactive)
same,log fold change Tl+ flux,R275C/beta4,0.0237 (inactive)
same,log fold change Tl+ flux,R275C/Slo1WT/beta2,0.00461 (inactive)
CC(C)OC(=O)CCC/C=C\C[C@@H]1[C@@H](CC[C@@H](O)CCc2ccccc2)[C@H](O)C[C@@H]1O,parasite load remaining,[1],89.4% (inactive) and 43.5% (inactive)
same,viability,[1],60.9% and 104%
same,fluorescence ratio,[2],0.97 (inactive)
same,inhibition,[3],0.4% (inactive)
same,inhibition,[4],-5.49% (inactive)
same,fluorescence ratio,[5],0.95 (inactive)
same,mean signal,[6],205 (inactive)
same,fold change,[7]; [11],0.899 (inactive)
same,fold change,[7]; [12],1.07
same,cell count,[7]; [13],10000
same,cell count,[7]; [14],11100
same,z-score,[8]; [15],0.73 (inactive) and -0.464 (inactive)
same,z-score,[8]; [16],1.53 and -0.0343
same,z-score,[9],0.01 (inactive)
same,log fold change Tl+ flux,F380Y,0.503 (active)
same,log fold change Tl+ flux,F380Y/beta1,0.284 (active)
same,log fold change Tl+ flux,F380Y/beta2Delta,-0.0484 (inactive)
same,log fold change Tl+ flux,F380Y/beta4,0.158 (active)
same,log fold change Tl+ flux,[10],0.228 (active)
same,log fold change Tl+ flux,R275C,-0.0794 (inactive)
same,log fold change Tl+ flux,R275C/beta1,0.476 (active)
same,log fold change Tl+ flux,R275C/beta2Delta,0.262 (active)
same,log fold change Tl+ flux,R275C/beta4,0.467 (active)
same,log fold change Tl+ flux,R275C/Slo1WT/beta2,0.084 (active)
CC(=O)CCCCn1cnc2c1c(=O)n(C)c(=O)n2C,parasite load remaining,[1],108% (inactive)
same,viability,[1],91.8%
same,fluorescence ratio,[2],1.04 (inactive)
same,inhibition,[3],-0.4% (inactive)
same,inhibition,[4],-0.1% (inactive)
same,fluorescence ratio,[5],0.95 (inactive)
same,mean signal,[6],257 (inactive)
same,fold change,[7]; [11],0.919 (inactive)
same,fold change,[7]; [12],1.72
same,cell count,[7]; [13],9610
same,cell count,[7]; [14],10500
same,z-score,[9],0.63 (inactive)
same,log fold change Tl+ flux,F380Y,-0.0664 (inactive)
same,log fold change Tl+ flux,F380Y/beta1,-0.015 (inactive)
same,log fold change Tl+ flux,F380Y/beta2Delta,-0.0429 (inactive)
same,log fold change Tl+ flux,F380Y/beta4,-0.0419 (inactive)
same,log fold change Tl+ flux,[10],0.0418 (inactive)
same,log fold change Tl+ flux,R275C,-0.00612 (inactive)
same,log fold change Tl+ flux,R275C/beta1,-0.0249 (inactive)
same,log fold change Tl+ flux,R275C/beta2Delta,0.0157 (inactive)
same,log fold change Tl+ flux,R275C/beta4,-0.0496 (inactive)
same,log fold change Tl+ flux,R275C/Slo1WT/beta2,-0.0588 (inactive)
COc1ccnc(CS(=O)c2nc3cc(OC(F)F)ccc3[nH]2)c1OC (configuration not stated),parasite load remaining,[1],94.6% (inactive)
same,viability,[1],75.5%
same,fluorescence ratio,[2],1.07 (inactive)
same,inhibition,[3],-2.77% (inactive)
same,inhibition,[4],1.44% (inactive)
same,fluorescence ratio,[5],1.05 (inactive)
same,mean signal,[6],243 (inactive)
same,fold change,[7]; [11],0.937 (inactive)
same,fold change,[7]; [12],1.32
same,cell count,[7]; [13],9070
same,cell count,[7]; [14],9680
same,z-score,[8]; [15],1.33 (inactive)
same,z-score,[8]; [16],0.907
same,z-score,[9],0.63 (inactive)
same,log fold change Tl+ flux,F380Y,-0.000729 (inactive)
same,log fold change Tl+ flux,F380Y/beta1,-0.0068 (inactive)
same,log fold change Tl+ flux,F380Y/beta2Delta,0.0285 (inactive)
same,log fold change Tl+ flux,F380Y/beta4,-0.0379 (inactive)
same,log fold change Tl+ flux,[10],0.0336 (inactive)
same,log fold change Tl+ flux,R275C,-0.0182 (inactive)
same,log fold change Tl+ flux,R275C/beta1,0.0487 (inactive)
same,log fold change Tl+ flux,R275C/beta2Delta,0.0404 (inactive)
same,log fold change Tl+ flux,R275C/beta4,-0.00392 (inactive)
same,log fold change Tl+ flux,R275C/Slo1WT/beta2,-0.00592 (inactive)

# — PubChem BioAssay
